Results taken from PubChem BioAssay AID1159580 (chemical genetic matrix, 2015).
Several values for one entry are separate records, joined by “and”; a condition that tells them apart may be missing. Equal entries are not always repeated. Out of some 5,500 compounds screened, about 2,000 (36%) were called active. Not shown: some 18% with an inconclusive outcome. Rule as the data show it: active = normalized growth mostly below about 0.91 (no sharp cut-off); inconclusive = no clear call, values can overlap the other calls; inactive = mostly above about 0.92. The list shows a part of the results.

Assay: chemical genetic growth profiling, strain panel (AID 1159580);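 also: tested at 20 µM; growth read once vehicle control cultures reached saturation at 30 °C; 1 = growth at the plate median or of vehicle wells; lower values mean less growth of the strain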
Conditions: S. cerevisiae deletion strains, growth OD

Measured: normalized growth

CC(C)=CCCC1(C)C=Cc2c(O)c3c(c(CC=C(C)C)c2O1)OC12C(=CC4CC1C(C)(C)OC2(C/C=C(/C)C(=O)O)C4O)C3=O (configuration not stated)
active: locus YDR502C, strain sam2, active compounds read low 0.917 | locus YGL086W, strain mad1, active compounds read low 0.925 | locus YKR001C, strain vps1, active compounds read low 0.849 | locus YLR268W, strain sec22, active compounds read low 0.883 | locus YLR418C, strain cdc73, active compounds read low 0.787 | locus YNL307C, strain MCK1, active compounds read low 0.72 | locus YOR184W, strain ser1, active compounds read low 0.803 | locus YPR163C, strain tif3, active compounds read low 0.909
inactive: locus YBR021W, strain FUR4, active compounds read low 1.02 | locus YBR229C, strain ROT2, active compounds read low 0.947 | locus YCL029C, strain bik1, active compounds read low 0.946 | locus YDL035C, strain GPR1, active compounds read low 0.953 | locus YDL074C, strain BRE1, active compounds read low 1.03 | locus YDL101C, strain DUN1, active compounds read low 0.944 | locus YDL134C, strain PPH21, active compounds read low 0.949 | locus YDL185W, strain tfp1, active compounds read low 0.955 | locus YDL192W, strain arf1, active compounds read low 0.945 | locus YDR101C, strain arx1, active compounds read low 0.929 | locus YDR162C, strain NBP2, active compounds read low 0.862 | locus YDR318W, strain mcm21, active compounds read low 0.931 | locus YDR388W, active compounds read low 0.942 | locus YER110C, active compounds read low 0.952 | locus YER155C, strain BEM2, active compounds read low 1.01 | locus YER167W, strain BCK2, active compounds read low 0.995 | locus YGL078C, strain dbp3, active compounds read low 0.967 | locus YGL248W, strain PDE1, active compounds read low 0.946 | locus YGR078C, strain PAC10, active compounds read low 1.01 | locus YGR135W, strain pre9, active compounds read low 1 | locus YGR252W, strain gcn5, active compounds read low 1.06 | locus YHR030C, strain SLT2, active compounds read low 0.983 and 0.976 | locus YHR079C, strain IRE1 (second series), active compounds read low 0.944 | locus YHR079C, strain IRE1, active compounds read low 0.971 | locus YHR094C, strain hxt1, active compounds read low 0.958 | locus YHR129C, strain ARP1, active compounds read low 0.955 | locus YHR200W, strain rpn10, active compounds read low 0.938 | locus YIL066C, strain RNR3, active compounds read low 0.924 | locus YIL073C, strain SPO22, active compounds read low 1.06 | locus YIL125W, strain kgd1, active compounds read low 0.936 | locus YIR030C, strain dcg1, active compounds read low 0.966 | locus YJL095W, strain BCK1, active compounds read low 0.938 and 0.988 | locus YJL134W, strain LCB3, active compounds read low 0.976 | locus YJL168C, strain set2, active compounds read low 0.99 | locus YJL187C, strain SWE1 (second series), active compounds read low 0.929 | locus YJR043C, strain POL32, active compounds read low 0.963 | locus YJR066W, strain TOR1, active compounds read low 0.949 | locus YKL009W, strain mrt4, active compounds read low 0.953 | locus YKL068W, active compounds read low 0.98 | locus YKL085W, strain MDH1 (second series), active compounds read low 0.962 | locus YKL085W, strain MDH1, active compounds read low 0.962 | locus YLR039C, strain RIC1, active compounds read low 0.883 | locus YLR058C, strain SHM2, active compounds read low 0.931 | locus YLR102C, strain apc9, active compounds read low 0.966 | locus YLR113W, strain HOG1, active compounds read low 0.911 | locus YLR330W, strain CHS5, active compounds read low 0.991 | locus YLR371W, strain rom2, active compounds read low 0.964 | locus YML016C, strain PPZ1, active compounds read low 0.963 | locus YML032C, strain rad52, active compounds read low 0.945 | locus YML124C, strain tub3, active compounds read low 0.952 | locus YMR078C, strain ctf18, active compounds read low 0.967 | locus YMR223W, strain ubp8, active compounds read low 0.956 | locus YMR263W, strain SAP30, active compounds read low 0.971 | locus YMR307W, strain GAS1, active compounds read low 1.03 | locus YNL067W, strain RPL9B, active compounds read low 0.985 | locus YNL128W, strain TEP1, active compounds read low 0.921 | locus YNL183C, strain NPR1, active compounds read low 0.917 | locus YNL233W, strain BNI4, active compounds read low 1.02 | locus YNL250W, strain rad50, active compounds read low 0.951 | locus YNL271C, strain bni1, active compounds read low 0.947 | locus YNL298W, strain CLA4, active compounds read low 0.955 | locus YNL322C, strain KRE1, active compounds read low 0.986 | locus YNR052C, strain pop2, active compounds read low 0.961 | locus YOL012C, strain htz1 0.366 | locus YOL147C, strain pex11, active compounds read low 0.97 | locus YOR061W, strain CKA2, active compounds read low 0.924 | locus YOR069W, strain VPS5, active compounds read low 0.979 | locus YOR136W, strain idh2, active compounds read low 0.962 | locus YOR144C, strain elg1, active compounds read low 0.966 | locus YOR231W, strain MKK1, active compounds read low 0.942 | locus YOR316C, strain cot1, active compounds read low 0.956 | locus YPL055C, strain LGE1, active compounds read low 0.949 | locus YPL241C, strain CIN2, active compounds read low 0.98 | locus YPL256C, strain CLN2, active compounds read low 0.955 | locus YPR119W, strain clb2, active compounds read low 0.966 | locus YPR141C, strain kar3, active compounds read low 0.954 | locus YPR167C, strain met16, active compounds read low 0.984 | strain wtn01, active compounds read low 0.911

CC1OC(=O)C(C(C)C)NC(=O)C(C(C)C)OC(=O)C(C(C)C)NC(=O)C(C)OC(=O)C(C(C)C)NC(=O)C(C(C)C)OC(=O)C(C(C)C)NC(=O)C(C)OC(=O)C(C(C)C)NC(=O)C(C(C)C)OC(=O)C(C(C)C)NC1=O (configuration not stated)
active: locus YAL021C, strain ccr4, active compounds read low 0.202 | locus YAL026C, strain drs2, active compounds read low 0.544 | locus YAL030W, strain snc1, active compounds read low 0.326 | locus YBL061C, strain skt5, active compounds read low 0.229 | locus YBR009C, strain hhf1, active compounds read low 0.223 | locus YBR023C, strain chs3, active compounds read low 0.23 | locus YBR171W, strain sec66, active compounds read low 0.54 | locus YBR231C, strain swc5, active compounds read low 0.286 | locus YBR279W, strain paf1, active compounds read low 0.544 | locus YCL011C, strain gbp2, active compounds read low 0.28 | locus YCL016C, strain dcc1, active compounds read low 0.238 | locus YCL069W, strain vba3, active compounds read low 0.51 | locus YCR088W, strain abp1, active compounds read low 0.51 | locus YDL005C, strain med2, active compounds read low 0.332 | locus YDL040C, strain nat1, active compounds read low 0.468 | locus YDR001C, strain nth1, active compounds read low 0.615 | locus YDR069C, strain doa4, active compounds read low 0.383 | locus YDR137W, strain rgp1, active compounds read low 0.144 | locus YDR159W, strain sac3, active compounds read low 0.318 | locus YDR195W, strain ref2 0.336 | locus YDR297W, strain sur2, active compounds read low 0.404 | locus YDR334W, strain swr1, active compounds read low 0.494 | locus YDR335W, strain msn5, active compounds read low 0.697 | locus YDR392W, strain spt3, active compounds read low 0.148 | locus YEL003W, strain gim4, active compounds read low 0.357 | locus YEL037C, strain rad23, active compounds read low 0.673 | locus YEL061C, strain CIN8 (second series), active compounds read low 0.448 | locus YER015W, strain faa2, active compounds read low 0.205 | locus YER016W, strain bim1, active compounds read low 0.259 | locus YER111C, strain swi4, active compounds read low 0.639 | locus YER155C, strain BEM2 (second series), active compounds read low 0.6 | locus YFR010W, strain ubp6, active compounds read low 0.535 | locus YGL167C, strain pmr1, active compounds read low 0.166 | locus YGL173C, strain kem1, active compounds read low 0.157 | locus YGL227W, strain vid30, active compounds read low 0.599 | locus YGL240W, strain doc1, active compounds read low 0.112 | locus YGL253W, strain hxk2, active compounds read low 0.243 | locus YHR013C, strain ard1, active compounds read low 0.159 | locus YHR027C, strain rpn1, active compounds read low 0.331 | locus YHR142W, strain chs7, active compounds read low 0.342 | locus YJL092W, strain hpr5, active compounds read low 0.556 | locus YJL095W, strain BCK1 (second series), active compounds read low 0.266 | locus YJL115W, strain asf1, active compounds read low 0.79 | locus YJL129C, strain trk1, active compounds read low 0.251 | locus YJL154C, strain vps35, active compounds read low 0.688 | locus YJL164C, strain tpk1, active compounds read low 0.267 | locus YJL166W, strain qcr8, active compounds read low 0.115 | locus YJL187C, strain SWE1, active compounds read low 0.343 | locus YKL160W, strain elf1, active compounds read low 0.278 | locus YKR026C, strain gcn3, active compounds read low 0.65 | locus YKR091W, strain srl3, active compounds read low 0.476 | locus YLL001W, strain dnm1, active compounds read low 0.499 | locus YLL026W, active compounds read low 0.301 | locus YLL041C, strain sdh2, active compounds read low 0.368 | locus YLR027C, strain aat2, active compounds read low 0.27 | locus YLR221C, strain rsa3, active compounds read low 0.326 | locus YLR258W, strain gsy2, active compounds read low 0.349 | locus YLR262C, strain YPT6 (second series), active compounds read low 0.132 | locus YLR320W, strain mms22, active compounds read low 0.18 | locus YLR342W, strain FKS1, active compounds read low 0.115 | locus YLR370C, strain arc18, active compounds read low 0.395 | locus YLR384C, strain iki3, active compounds read low 0.464 | locus YML120C, strain ndi1, active compounds read low 0.389 | locus YMR058W, strain fet3, active compounds read low 0.486 | locus YMR125W, strain sto1, active compounds read low 0.835 | locus YMR129W, active compounds read low 0.411 | locus YMR205C, strain PFK2, active compounds read low 0.278 | locus YMR231W, strain pep5, active compounds read low 0.193 | locus YNL071W, strain lat1, active compounds read low 0.0873 | locus YNL209W, strain ssb2, active compounds read low 0.237 | locus YNL322C, strain KRE1 (second series), active compounds read low 0.463 | locus YNR049C, strain mso1, active compounds read low 0.563 | locus YOR001W, strain rrp6, active compounds read low 0.497 | locus YOR070C, strain gyp1, active compounds read low 0.216 | locus YOR080W, strain dia2, active compounds read low 0.381 | locus YOR083W, strain WHI5, active compounds read low 0.318 | locus YOR106W, strain vam3, active compounds read low 0.331 | locus YOR265W, strain rbl2, active compounds read low 0.288 | locus YOR270C, strain vph1, active compounds read low 0.227 | locus YOR290C, strain snf2, active compounds read low 0.61 | locus YPL051W, strain arl3, active compounds read low 0.125 | locus YPL078C, strain atp4, active compounds read low 0.14 | locus YPL106C, strain sse1, active compounds read low 0.359 | locus YPL240C, strain hsp82, active compounds read low 0.412
inactive: locus YLR357W, strain rsc2, active compounds read low 0.891 | locus YNL248C, strain rpa49, active compounds read low 0.944
